Bioassay records as filed in PubChem.
TGFb SMAD3 inh = qHTS for Inhibitors of TGF-b; 410,000 tested, 1.2% active; AID 588855, 2011; HepG2 CAGA-GFP TGF-b/SMAD3 reporter, GFP fluorescence, 18 h; TGF-beta stimulated, 500 pg/mL final; Potency, µM (titrated, usually from 46.1 µM), hits mostly inhibitors; also: nearly all actives have a fitted effect of over 65% in size
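Per well, imaged GFP fluorescence of HEPG2 CAGA-GFP cells gives the signal; cells get compound, then TGF-beta (500 pg/mL final), 18 h at 37 degrees C; %Activity versus -TGF-beta and +DMSO controls.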
ATXN2 expr inh = Primary qHTS for Inhibitors of ATXN expression | HEK-293 ATXN2-luciferase reporter, luminescence, 24 h | Potency, µM (doses to about 57 µM), actives largely listed as inhibitors | 360,000 tested, 0.72% active | AID 1745845, 2022; also: nearly all actives have a fitted effect of over 55% in size
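ATXN2-luciferase reporter cells (luciferase flanked by upstream and downstream ATXN2 gene portions) were treated 24 h at 37 °C with compounds at up to 57 uM. SteadyGlo luminescence gave expression; GF-AFC fluorescence gave viability.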
S2 tox = Viability Counterscreen for Primary qHTS for Inhibitors of ATXN expression; 400,000 tested, 0.49% active; S2 cells (HEK-293 line with an ATXN2-luciferase reporter) viability, CellTiter-Fluor protease fluorescence, 24 h; Potency, µM (titrated, usually from 56.7 µM), actives largely listed as cytotoxic; also: nearly all actives have a fitted effect of over 40% in size
HepG2 tox = qHTS for Inhibitors of TGF-b: Cytotox Counterscreen; Potency, µM (doses to about 46.1 µM), hits mostly cytotoxic; AID 588856, 2011; 410,000 tested, 0.76% active; HepG2 CAGA-GFP viability, ATP luminescence, 18 h
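CellTiter-Glo luminescence gave cytotoxicity after 18 hours at 37 degrees C. The cells were HepG2 CAGA-GFP in 1% FBS DMEM, stimulated with 500 pg/mL TGF-beta after compound addition. %Activity was normalised to no-cell wells (complete cell-killing) and DMSO (no toxicity), and curves were fitted and classified.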
IL1B secr inh = qHTS for Inhibitors of Inflammasome Signaling: IL-1-beta AlphaLISA Primary Screen; THP-1 LPS/ATP IL-1B secretion, AlphaLISA, 16 h; hits give low values; activity change, % at 57.5 µM; 360,000 tested, 4.7% active; AID 743279, 2014; in the data active = activity change below about -50%; inconclusive = mostly about -30% to -49%
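Secreted IL-1B measured by AlphaLISA bead assay after 16 h compound exposure of THP-1 cells; compounds (final up to 57.5 uM) added 1 h before LPS (250 ng/mL) and ATP (1.25 mM) stimulation; lower signal means less secretion.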
Large screens that a line does not name were inactive; ! = not confirmed by another sample. This is a sample that favours compounds with a hit; in the whole collection about 5.7% have one here. Unless noted, calls follow the shape of the dose curve; as a rule, active = well fitted curve in the direction sought with a large enough effect; inconclusive = small, poorly fitted or top-dose-only effect, or another doubt; inactive = no such curve, though single readings can be large; an effect the other way counts as inactive or inconclusive.

CC1=NN(c2ccccc2)C(=O)/C1=C/C=C/c1ccccc1	TGFb SMAD3 inh inconclusive, ATXN2 expr inh inconclusive, S2 tox inconclusive, IL1B secr inh -129
O=C(c1ccc(OC2CCN(Cc3ccc(C(F)(F)F)cc3)CC2)cc1)N1CCCCC1	none
COc1ccc(C2=Nn3c(nnc3-c3ccccc3Cl)SC2)cc1OCC1CC1	TGFb SMAD3 inh 10µM, ATXN2 expr inh inconclusive, S2 tox inconclusive (no result: IL1B secr inh)
Cc1nc(Nc2ccc(S(N)(=O)=O)cc2)sc1-c1ccccc1	TGFb SMAD3 inh inconclusive, IL1B secr inh -80
O=C(Nc1ccc(Cl)cc1)Nc1ccc(Cl)c(C(F)(F)F)c1	ATXN2 expr inh inconclusive, S2 tox 16µM! (no result: TGFb SMAD3 inh, HepG2 tox, IL1B secr inh)
Cc1nc(SCC(=O)Nc2ccccc2C)cc(-c2ccccc2)n1	none (no result: ATXN2 expr inh, S2 tox, IL1B secr inh)
C=C(C)COc1ccc(-c2[nH]ncc2Oc2ccccc2OC)c(O)c1	TGFb SMAD3 inh inconclusive, S2 tox inconclusive, IL1B secr inh -61.6
COc1cc2nc(N(CCCN(C)C)C(=O)c3ccc(S(=O)(=O)N4CCc5ccccc5C4)cc3)sc2cc1OC	IL1B secr inh -96.2
O=C(CN1CCN(S(=O)(=O)c2ccc(Br)cc2)CC1)N/N=C/c1ccc(Cl)c([N+](=O)[O-])c1	IL1B secr inh -90.2
CC(=O)c1cccc(NC(=O)c2cc(=O)c3ccccc3o2)c1	S2 tox inconclusive (no result: ATXN2 expr inh)
Cc1ccc(C(=O)c2ccccc2C(=O)OCC(=O)NCCc2ccccc2)cc1	IL1B secr inh -74.6
O=C(Nc1cccnc1)c1cc(-c2cccc(Br)c2)nc2ccccc12	TGFb SMAD3 inh inconclusive, S2 tox inconclusive
CC(=O)Nc1ccc(SCC(c2ccccc2)N2CCN(C)CCC2=O)cc1 (centres undefined)	none (no result: ATXN2 expr inh, S2 tox, IL1B secr inh)
Cc1c(-c2ccccc2)nc2ccccc2c1C(=O)Oc1ccc([N+](=O)[O-])cc1	IL1B secr inh -51
COc1ccc(/C(C)=N/OCC(=O)Nc2nc3ccccc3s2)cc1	none
Cc1cc(C)nc(/N=c2/ssnc2Cl)c1	ATXN2 expr inh inconclusive, IL1B secr inh -101
CN1CCN(c2nc(-c3ccccc3)nc3c2oc2ccccc23)CC1	none
COc1ccccc1C(CC(=O)O)c1ccc2c(c1)OCO2 (centres undefined)	none
O=C(CCN1C(=O)/C(=C/c2ccccc2)SC1=S)Nc1ccccn1	none
Cc1ccc(NC(=O)CSc2nncc3ccccc23)cc1	none
CCOc1ccc(/C=C/c2c([N+](=O)[O-])c(=O)n(C)c(=O)n2C)cc1	IL1B secr inh -93
